High-throughput results deposited in PubChem by Broad Institute.
Only some compounds are listed: those with a hit (about 1.1% of all), similar ones and a draw of the others.
FadD28 binding: blocks FadD28 binding to the bisubstrate probe. inhibition, % at 12.5 µM. 360,000 compounds, 0.22% hits. fluorescence polarization; in the data active = inhibition above about 8.5%, passing the limit was not always enough
PfHsp40 rescue: compounds rescuing yeast from Plasmodium falciparum HSP40 toxicity | S. cerevisiae expressing PfHsp40, growth rescue, ATP luminescence | growth rescue, % at 12.5 µM | 340,000 compounds, 0.68% hits; in the data active = growth rescue above about 28%, passing the limit was not always enough;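 note: yeast W303a lacking pdr1 and pdr3 grown in galactose medium; growth measured after three days at 30 °C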
BioA inh: inhibitors of Mycobacterium tuberculosis BioA enzyme; purified M. tuberculosis BioA enzyme, plate reader; inhibition, % at 9.99 µM; 360,000 compounds, 0.096% hits; in the data active = inhibition above about 40%
PrP 5UTR inh: inhibition of PrP 5' UTR reporter expression. 340,000 compounds, 0.35% hits. inhibition, % (concentration not given with the values). cell-based PrP 5' UTR mRNA reporter, plate reader; in the data active = inhibition above about 52%; note: 0 = median of the neutral control wells
Yp Topo-I inh: Y. pestis Topo-I inhibition via cleavage products; activity, % at 10 µM; Y. pestis Topo-I cleavage product accumulation, plate reader; 360,000 compounds, 0.064% hits; AID 504884; in the data active = activity above about 50%, passing the limit was not always enough
* marks the source's active call; other numbers are inactive results.

Results for Cc1cccc(NC(=S)NC2CCCC2)c1 ?
FadD28 binding: -1.3; PfHsp40 rescue: 0.2; PrP 5UTR inh: -10.3; Yp Topo-I inh: 3.0

How did CCc1nnc(NC(=O)c2ccc(S(=O)(=O)N(CC)Cc3ccccc3)cc2)o1 do in these assays?
FadD28 binding: -1.1; PfHsp40 rescue: 172.2*; BioA inh: -0.5; PrP 5UTR inh: -6.5; Yp Topo-I inh: -4.7

How did Cc1cc(N)n(-c2ccc(C)c(C)c2)n1 do in these assays?
FadD28 binding: 0.1; PfHsp40 rescue: -0.2; PrP 5UTR inh: -23.2; Yp Topo-I inh: -0.2

What do the screens show for `Cc1cc(NS(=O)(=O)c2ccc(C3CCCCC3)cc2)no1`?
FadD28 binding: 6.0; PfHsp40 rescue: 509.5*; BioA inh: 0.1; PrP 5UTR inh: -32.8; Yp Topo-I inh: 12.8

How did O=C(O)Cc1ccc(N=Nc2c(O)c(C(=O)O)cc3ccccc23)cc1 do in these assays?
FadD28 binding: 13.6*; PfHsp40 rescue: -1.2; BioA inh: 9.1; PrP 5UTR inh: -15.2; Yp Topo-I inh: -5.3

What do the screens show for `O=C(NNC(=O)c1cc2ccccc2cc1O)NC1CCCCC1`?
FadD28 binding: -4.8; PfHsp40 rescue: 59.7*; BioA inh: -2.2; PrP 5UTR inh: -16.6; Yp Topo-I inh: -10.3

Results for CC(C)N(Cc1ccccc1)C(=O)CN1c2cccc3cccc(c23)S1(=O)=O ?
PfHsp40 rescue: 69.6*; BioA inh: 0.6; PrP 5UTR inh: -3.1; Yp Topo-I inh: -2.6

How did FC(F)(F)c1ccc(CN2CCN(Cc3ccco3)CC2)cc1 do in these assays?
FadD28 binding: -0.8; PfHsp40 rescue: 49.5*; BioA inh: -0.4; PrP 5UTR inh: -10.4; Yp Topo-I inh: -3.9

Results for C[C@@H]1CN([C@@H](C)CO)C(=O)c2cc(Br)cnc2O[C@@H]1CN(C)C(=O)NC1CCCC1 ?
BioA inh: 2.0

Results for CC(C)=CCc1c(O)cc(O)c2c1OC(c1ccc(O)cc1)CC2=O (configuration not stated) ?
FadD28 binding: -9.1; PfHsp40 rescue: 262.4*; BioA inh: 1.5; PrP 5UTR inh: -34.2; Yp Topo-I inh: -8.9

What do the screens show for `CCN(Cc1ccccc1)c1ccc(/C=N/N=C(N)N)cc1`?
FadD28 binding: 3.5; PfHsp40 rescue: 2.4; BioA inh: 2.3; PrP 5UTR inh: -11.7; Yp Topo-I inh: -29.0

What do the screens show for `Cc1ccc(C(=O)N/N=C/c2ccoc2)cc1C`?
FadD28 binding: 2.3; PfHsp40 rescue: 1.4; BioA inh: 49.3*; PrP 5UTR inh: -7.0; Yp Topo-I inh: -2.2

How did NS(=O)(=O)c1ccc(-c2ccc(C=O)o2)cc1 do in these assays?
FadD28 binding: 0.8; PfHsp40 rescue: 0.6; PrP 5UTR inh: -35.6; Yp Topo-I inh: 2.4

Results for COc1cccc(S(=O)(=O)Nc2ccc3c(c2)[C@H]2C[C@H](CC(=O)N[C@@H](C)c4ccccc4)O[C@@H](CO)[C@H]2O3)c1 ?
BioA inh: 2.7

How did CCCCN1C(C)=CC(=C2C(=O)c3ccccc3C2=O)C=C1C do in these assays?
FadD28 binding: 1.6; PfHsp40 rescue: 0.3; PrP 5UTR inh: 8.7; Yp Topo-I inh: 17.2

How did CCCCCCCCCCOC(=O)Cn1c(COc2ccccc2OC)[n+](C)c2ccccc21 do in these assays?
FadD28 binding: -25.1; PfHsp40 rescue: 316.3*; BioA inh: 15.7; PrP 5UTR inh: -17.4; Yp Topo-I inh: 0.6

Results for CCCCCCCC/C=C\CCCCCCCC(=O)NCCO ?
FadD28 binding: 14.8*; PfHsp40 rescue: 67.1*; BioA inh: 3.4; PrP 5UTR inh: -6.9; Yp Topo-I inh: 25.4

What do the screens show for `F[B-](F)(F)c1cc2cc(Br)ccc2s1`?
FadD28 binding: 2.0; PfHsp40 rescue: 186.2*; BioA inh: 0.0; PrP 5UTR inh: 6.5; Yp Topo-I inh: 2.9

What do the screens show for `O=C(Nc1ccc2nn(-c3ccccc3)nc2c1)c1cccnc1`?
FadD28 binding: -3.4; PfHsp40 rescue: 114.6*; BioA inh: 6.9; PrP 5UTR inh: -47.8; Yp Topo-I inh: -1.5

Results for Cc1c(Cl)cccc1-n1c(SCC(=O)NCc2cccs2)nnc1-c1ccncc1 ?
FadD28 binding: -0.3; PfHsp40 rescue: 0.2; BioA inh: 13.7; PrP 5UTR inh: -13.0; Yp Topo-I inh: 17.1

What do the screens show for `CCCCn1c(=O)c(C(=O)NCc2ccccc2)c(O)c2ccccc21`?
FadD28 binding: -0.3; PfHsp40 rescue: 5.7; BioA inh: -0.6; PrP 5UTR inh: -9.4; Yp Topo-I inh: 3.0
